Assay results published in PubChem BioAssay AID743395 (Broad Institute, 2014).
Out of some 1,200 compounds screened, about 480 (40%) were called active. The set was probably picked from earlier hits. A selection follows. Results with a measured potency or affinity are listed apart. Values without a mark were called inactive. No rule for the calls is given here.

Experiment: viability loss in human hepatoma cells – cell-based, CellTiter-Glo luminescence, cherry-pick, set 2, cytotoxicity control, dose response (AID 743395);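 also: 0% = neutral control wells and -100% = positive control wells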
Settings: HepG2 viability, CellTiter-Glo ATP luminescence, 72 h; series mostly up to 26 µM; activity change, negative = cytotoxicity: at the top concentration
With `COc1ccccc1/C=C/C=N/NC(=O)CCn1cnc2ccccc21` the “activity change, negative = cytotoxicity” value was -31.2%.
With `C#Cc1ccc(C(=O)Nc2ccc(N3CCC(C)CC3)c(C(N)=O)c2)cc1` the “activity change, negative = cytotoxicity” value was -15.7%.
With `Cc1ccc(OCC(=O)Nc2ccc3c(c2)ncn3C)cc1` the “activity change, negative = cytotoxicity” value was -12.2%.
For `C[C@H]1CN([C@@H](C)CO)S(=O)(=O)c2ccc(C#Cc3ccccc3F)cc2O[C@H]1CN(C)C(=O)c1ccc2c(c1)OCO2`, the “activity change, negative = cytotoxicity” value was 25.8%.
With `COc1cc(/C=N/NC(=O)c2cc(-c3c(C)nn(-c4ccccc4)c3C)n[nH]2)ccc1O` the “activity change, negative = cytotoxicity” value was 2.51%.
For `COc1ccc(/C=N/NC(=O)c2cccnc2)cc1CSc1ccccn1`, the “activity change, negative = cytotoxicity” value was -16.4%.
For `CC#CCOCC1CNC(=O)O1` (stereo not drawn), the “activity change, negative = cytotoxicity” value was -6.75%.
With `CCCN1[C@H](C(=O)N2CCOCC2)[C@@H](CO)[C@@H]2Cn3c(ccc(/C=C/c4ccccc4)c3=O)[C@@H]21` the “activity change, negative = cytotoxicity” value was 1.53%.
For `O=C(COC(=O)C1CCC1)Nc1cc(S(=O)(=O)N2CCOCC2)ccc1Cl`, the “activity change, negative = cytotoxicity” value was 9.46%.
With `CCOc1ccc(S(=O)(=O)N2CCOCC2)cc1NC(=O)CSCC(=O)Nc1ccc(OC)cc1` the “activity change, negative = cytotoxicity” value was -6.38%.
In the case of `COC(=O)[C@H](CCSC)NC(=O)Cn1cc(C)c(=O)[nH]c1=O`, the “activity change, negative = cytotoxicity” value is reported as -3.37%.
With `COCOc1cccc(CN2CCC2(C)C(=O)Nc2ccc(C)c(O)c2)c1` (stereo not drawn) the “activity change, negative = cytotoxicity” value was -20.5%.
For `CCN(C(=O)CSc1nnc(C)n1-c1ccc(C)cc1)c1c(N)n(Cc2ccccc2)c(=O)[nH]c1=O`, the “activity change, negative = cytotoxicity” value was -6.86%.
In the case of `COc1ccc(NC(=O)N(C)C[C@H]2Oc3c(cccc3N(C)C)C(=O)N([C@H](C)CO)C[C@H]2C)cc1`, the “activity change, negative = cytotoxicity” value is reported as -8.08%.
For `COc1ccc(S(=O)(=O)Nc2ccc3c(c2)C(=O)N([C@@H](C)CO)C[C@H](C)[C@H](CN(C)Cc2ccc(Cl)c(Cl)c2)OCCCC[C@@H](C)O3)cc1`, the “activity change, negative = cytotoxicity” value was 7.33%.
With `Cc1ccc(S(=O)(=O)Nc2ccc3c(c2)C(=O)N([C@@H](C)CO)C[C@H](C)[C@H](CN(C)S(=O)(=O)c2ccc(Cl)cc2)OCCCC[C@@H](C)O3)cc1` the “activity change, negative = cytotoxicity” value was 7.44%.
With `Cc1ccc(N2CC(C(=O)N(C)CC(=O)Nc3ccc(Cl)c(C(F)(F)F)c3)CC2=O)cc1` (stereo not drawn) the “activity change, negative = cytotoxicity” value was 11%.
For `Cn1nc(C(=O)NNC(=O)CCOc2ccc(C(C)(C)C)cc2)c2ccccc2c1=O`, the “activity change, negative = cytotoxicity” value was -16.7%.
With `COc1ccc(OCC(=O)NNC(=O)CCc2ccccc2)cc1` the “activity change, negative = cytotoxicity” value was 17.5%.
For `O=c1cc(-c2ccccc2)[nH]c2ccc(F)cc12`, the “activity change, negative = cytotoxicity” value was -11.9%.
For `O=C(Nc1ccc(F)cc1)Nc1ccc(N2CCOCC2)c2nonc12`, the “activity change, negative = cytotoxicity” value was -14.1%.
In the case of `COC(=O)c1ccc(C(=O)NC2CCCc3c2cnn3-c2ccc(C)c(C)c2)cc1` (stereo not drawn), the “activity change, negative = cytotoxicity” value is reported as -8.84%.
With `O=C(N/N=C/c1ccccc1OC(F)F)c1cc(-c2ccncc2)nc2ccccc12` the “activity change, negative = cytotoxicity” value was -20.7%.
In the case of `O=C(CN1CCN(S(=O)(=O)c2ccc(F)c(Cl)c2)CC1)N1CCc2ccccc2C1`, the “activity change, negative = cytotoxicity” value is reported as -20.4%.
With `Cc1ccc(C)c(NC(=O)CSc2nc3c(c(=O)n2C)SC(C)C3)c1` (stereo not drawn) the “activity change, negative = cytotoxicity” value was -11.9%.
In the case of `COC(=O)c1c(-c2ccc(C)cc2)csc1NC(=O)c1c(-c2ccccc2)noc1C`, the “activity change, negative = cytotoxicity” value is reported as -3.85%.
With `Cc1ccc(NC(=O)c2c(C)noc2C)cc1S(=O)(=O)N1CCOCC1` the “activity change, negative = cytotoxicity” value was -6.83%.
For `O=C(CSc1nc2ccccc2n1-c1ccccc1)Nc1ncc(Cl)cc1Cl`, the “activity change, negative = cytotoxicity” value was -9.54%.
With `O=C(COc1ccc(F)cc1Cl)Nc1cccc(S(=O)(=O)N2CCCCCC2)c1` the “activity change, negative = cytotoxicity” value was 1.09%.
With `O=S1(=O)CCN(C(CO)c2ccccc2)CC1` (stereo not drawn) the “activity change, negative = cytotoxicity” value was -12.1%.
In the case of `COc1ccc(/C=C2\SC(=O)N(CCNC(=O)C3=COCCO3)C2=O)cc1`, the “activity change, negative = cytotoxicity” value is reported as -18%.
With `CC1(c2ccc3ccccc3c2)CCC(=O)O1` (stereo not drawn) the “activity change, negative = cytotoxicity” value was -3.36%.
With `COc1ccc(S(=O)(=O)N2CCN(CCOc3ccccc3Cl)CC2)cc1OC` the “activity change, negative = cytotoxicity” value was -28.1%.
With `COc1cc(/C=C2\SC(=S)N(NC(=O)c3ccncc3)C2=O)ccc1O` the “activity change, negative = cytotoxicity” value was -8.91%.
For `CCCCN1C(=O)/C(=C/C=C2\Oc3ccccc3N2CC)SC1=S`, the “activity change, negative = cytotoxicity” value was -19.4%.
For `O=C(CCNS(=O)(=O)c1cccc(C(F)(F)F)c1)NC1CC1`, the “activity change, negative = cytotoxicity” value was 2.26%.
For `Clc1ccc(CSc2nncn2-c2ccc3c(c2)OCCO3)cc1`, the “activity change, negative = cytotoxicity” value was -6.14%.
With `O=S(=O)(c1ccc(F)cc1)N1CC[C@@H]2[C@@H](CO)Nc3ccc(-c4ccc(F)cc4)cc3[C@@H]21` the “activity change, negative = cytotoxicity” value was -28.2%.
With `COc1ccc(S(=O)(=O)N2CC[C@@H]3[C@@H](CO)Nc4ccc(C5=CCCCC5)cc4[C@@H]32)cc1` the “activity change, negative = cytotoxicity” value was -2.3%.
In the case of `COc1ccc(S(=O)(=O)N2CC[C@@H]3[C@@H](CO)Nc4ccc(-c5ccc(C#N)cc5)cc4[C@@H]32)cc1`, the “activity change, negative = cytotoxicity” value is reported as -18.6%.
With `O=C(c1cccnc1)N1CC[C@@H]2[C@H](CO)Nc3ccc(C4=CCCCC4)cc3[C@@H]21` the “activity change, negative = cytotoxicity” value was -8.51%.
In the case of `Cc1ccc(S(=O)(=O)N2CCN(C(=O)CN(Cc3ccco3)Cc3cccs3)CC2)cc1`, the “activity change, negative = cytotoxicity” value is reported as -9.06%.
For `CCN(C(=O)COC(=O)c1cccc2ccccc12)c1c(N)n(Cc2ccccc2)c(=O)[nH]c1=O`, the “activity change, negative = cytotoxicity” value was 0.991%.
For `O=C(Nc1ccc(F)cc1)C1CCN(C(=O)c2ccc(F)cc2)CC1`, the “activity change, negative = cytotoxicity” value was -3.03%.
For `COc1cccc(-c2nnc(SCC(=O)NC3CCS(=O)(=O)C3)n2C)c1` (stereo not drawn), the “activity change, negative = cytotoxicity” value was 12.4%.
With `O=C(NCc1ccccn1)c1n[nH]c(=O)c2ccccc12` the “activity change, negative = cytotoxicity” value was 0.51%.
For `O=C(Cc1ccsc1)OCC(=O)c1ccccc1`, the “activity change, negative = cytotoxicity” value was -3.91%.
For `CCC(=O)c1ccc(OCC(=O)OCC(=O)N2CCc3ccccc3C2)cc1`, the “activity change, negative = cytotoxicity” value was -7.38%.
